# Screening data from PubChem BioAssay.
# SIRT5 inh: blocks human SIRT5 desuccinylation of peptide | Q9NXA8 | hit rate 1.1% among 330,000 | inhibition, % at 15 µM | Purified SirT5, succinyl-peptide AMC, trypsin-coupled fluorescence; in the data active means inhibition above about 15%; inconclusive means no clear call, values can overlap the other calls
# Target sequence (Q9NXA8 whole entry, looked up): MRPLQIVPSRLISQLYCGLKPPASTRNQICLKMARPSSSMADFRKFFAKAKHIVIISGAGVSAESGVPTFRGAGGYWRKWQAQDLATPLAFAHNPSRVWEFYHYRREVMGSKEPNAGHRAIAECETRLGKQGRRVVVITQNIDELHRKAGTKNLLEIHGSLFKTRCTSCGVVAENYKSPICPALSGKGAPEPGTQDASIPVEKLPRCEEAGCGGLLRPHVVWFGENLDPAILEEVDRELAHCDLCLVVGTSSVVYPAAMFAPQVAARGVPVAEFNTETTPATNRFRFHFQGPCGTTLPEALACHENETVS
# EWS-Fli inh: EWS/Fli transcriptional activity inhibition | A673 NR0B1-luciferase reporter, viability-normalised | hit rate 0.67% among 350,000 | AID 651661 | inhibition, % at 12.6 µM;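 active means mean inhibition of at least 50% after viability correction, with every replicate also passing that limit; inconclusive means mean reaches 50% but only one of two replicates passes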;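 further: firefly luciferase signal divided by Alamar Blue viability fluorescence both relative to DMSO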
# Ecoli rRNA inh: inhibits bacterial ribosomal RNA function over humanized ribosomes; GFP signal change (wild-type ribosome), % (test concentration not listed); E. coli WT GFP vs humanized-ribosome RFP mutants, fluorescence, 24 h; active compounds read low; DMSO median 0, no signal -100; hit rate 1.6% among 350,000; AID 720706;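 active means significant combined selectivity score with lowered wild-type GFP, culture density cut under 30%, mutant RFP and density less affected; inactive means any of these conditions unmet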
# PAX8 inh HTS: inhibitors of PAX8 transcriptional activity in RMG-I cells; RMG-I TPO-luciferase reporter, SteadyGlo, 24 h; inhibition, % at 12.6 µM; hit rate 1.2% among 360,000;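 active means mean replicate inhibition at least 60% with every replicate also reaching 60%; inconclusive means only one of the two criteria is met; inactive means mean below 60% and not all replicates reaching 60%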;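 further: luciferase light reporting Pax8 driven TPO promoter activity; plate controls were median of neutral control wells for no effect and mitoxantrone controls for full effect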
# PGC1a acetyl inh: PGC1a acetylation modulation, inhibitor mode. inhibition, % at 15.6 µM. AID 651687. hit rate 0.17% among 350,000. U2OS PGC1a acetylation, AlphaScreen anti-acetyl-lysine; with virally co-expressed GCN5 acetyltransferase;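 active means every replicate shows inhibition of at least 40%; inconclusive means mean inhibition at least 40% but some replicate below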;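 further: 0% = neutral control wells and 100% = positive control wells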
# LGR2 antag: inhibitors of bursicon-induced Drosophila LGR2 receptor cAMP signaling | inhibition, % at 9.99 µM | hit rate 0.35% among 380,000 | HEK293 LGR2, CRE-luciferase, bursicon-stimulated, 4 h;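 active means drop in luminescence signal, shown as inhibition above about 50% in the replicate tests, limit read from the data, passing the limit was not always enough; inconclusive means probably only some replicates passing the limit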;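 further: agonist challenge used bursicon conditioned medium at about half maximal strength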
# AID977621: wild-type E. coli growth inhibition versus H69 humanized strain – H69 mutant RFP, wild-type GFP, cherry-pick, dose response; shares compounds with Ecoli rRNA inh; fluorescence, 24 h; activity change, negative = inhibition at 50 µM; 1,900 tested, under 10 active;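 active means Wild-type ribosome reporter drop at least double the humanized mutant ribosome reporter drop, growth loss under a set limit; inconclusive means no clear call, values can overlap the other calls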;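 further: wild-type GFP and H69 mutant RFP strains grown together 50/50 in each well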
# AID977628: growth of wild-type and h24-humanized E. coli strains – h24 mutant RFP vs wild-type GFP, cherry-pick, dose response; 1,900 tested, under 10 active; shares compounds with Ecoli rRNA inh; activity change, negative = inhibition at 50 µM; E. coli WT GFP strain growth, fluorescence, 24 h; AID 977628;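 active means compound lowering the normal-ribosome reporter at least twice as much as the humanized-ribosome reporter, growth loss under a set limit; inconclusive means no clear call, values can overlap the other calls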;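 further: wild-type GFP and h24 humanized RFP strains co-cultured 1 to 1 per well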
# Starred values were filed as active, the others as inactive; ? = inconclusive; / = not tested or not shown. Compounds with a hit are over-represented: about 3.4% of the library has one in this group of screens.
SMILES,SIRT5 inh,EWS-Fli inh,Ecoli rRNA inh,PAX8 inh HTS,PGC1a acetyl inh,LGR2 antag,AID977621,AID977628
CN(C)C(=O)c1cccc(-c2ccc([C@H]3[C@@H](CO)N4CCCCN(C(=O)C5CCCC5)C[C@@H]34)cc2)c1,4,-8,/,-7,-3,/,/,/
O=C(Cc1ccncc1)NCC[C@@H]1CC[C@H](NC(=O)Nc2cccc(F)c2)[C@H](CO)O1,13,1,0,0,-11,2,/,/
Cc1cc(C(C)(C)C)oc1C(=O)N(CC(=O)NC1CCCC1)c1c(C)cccc1C,-1,26,-25*,/,-35,37,/,-15
C[C@@H]1CN([C@@H](C)CO)C(=O)c2cc(C#C[C@@H](C)O)cnc2O[C@H]1CN(C)C(=O)CN1CCOCC1,-4,-3,0,-1,6,15,/,/
C[C@H]1CN([C@@H](C)CO)C(=O)Cc2cc(NS(=O)(=O)c3ccccc3)ccc2O[C@@H]1CN(C)S(=O)(=O)c1ccc(Cl)cc1,/,2,-2,-3,-6,-7,/,/
Cc1ccc(CS(=O)(=O)c2ncc(Cl)c(C(=O)Nc3ccc(OC(F)F)cc3)n2)cc1,-4,49,12,21,/,-32,/,/
CC(=O)Oc1ccc(N(C(C)=O)S(=O)(=O)c2ccc(C)cc2)c2ccccc12,3,0,-25*,-41,/,/,-15,/
CSc1nnnn1-c1ccc(Cl)cc1,/,-3,-32*,4,7,1,-18,-18
C[C@H](CO)N1C[C@H](C)[C@@H](CN(C)C(=O)Nc2ccc(C(F)(F)F)cc2)OCCCC[C@H](C)Oc2ccc(NC(=O)Nc3ccc(F)cc3)cc2C1=O,11,-3,1,13,0,10,/,/
O=C(Nc1cccc(O)c1)c1cccc(C(=O)Nc2cccc(O)c2)c1,-5,-33,-15,-10,0,-12,/,/
COc1ccc(OC)c(S(=O)(=O)NC(C)CCc2ccccc2)c1 (centres undefined),-2,1,-22,8,0,6,/,/
Cc1cc(Br)c2nc(-c3ccc(Cl)cc3)c(Cc3cccc(Cl)c3)n2c1,3,-18,-19*,-2,/,9,?,?
CC(=O)Nc1cccc(OCCCOc2cccc([N+](=O)[O-])c2)c1,/,-16,-5.5*,4,/,-38,-11,-8.9
O=C(c1ccc(N2CCCCC2)c([N+](=O)[O-])c1)N1CCN(c2ccccn2)CC1,-6,9,-21*,19,-4,-15,/,?
CCOC(=O)C1=C(CC)Nc2ccccc2N=C1NC(=O)c1ccc(S(=O)(=O)N(C)C)cc1,/,/,/,-29,7,/,/,/
c1ccc2c(c1)nc(N1CCCCCC1)c1ccccc12,-5,17,-31*,-9,/,-4,-22,/
C[C@H](CO)N1C[C@H](C)[C@H](CN(C)C(=O)Nc2ccccc2)OCCCC[C@H](C)Oc2ccc(NC(=O)Nc3ccc(C(F)(F)F)cc3)cc2C1=O,/,/,2,/,/,10,/,/
O=C(O)c1ccccc1NC(=O)C(c1ccccc1)c1ccccc1,-3,7,-30*,-14,0,-11,-14,-12
COc1ccc2c3c(n(C)c2c1)[C@H](CO)N(C(=O)Nc1ccc(F)cc1)CC31CN(CC2CCOCC2)C1,5,7,0,/,-18,-2,/,/
CCC(C)c1ccccc1NC(=O)c1cccc(-n2cnnn2)c1 (centres undefined),-5,-5,-21*,-11,-8,13,-15,-11
C=CCN1C(=O)[C@@]2(O[C@@H](CCn3cc(CCO)nn3)[C@H]([Si](C)(C)c3ccc(OC)cc3)[C@H]2C)c2cc(N3CCOC3=O)ccc21,1,6,/,7,/,/,/,/
CCCC(=O)Nc1ccc2c(c1)OC[C@H](C)N(Cc1nccs1)C[C@@H](C)[C@H](OC)CN(C)C2=O,/,-2,-4,-10,-15,5,/,/
COc1cccc(-c2ccc3n(c2=O)C[C@H]2[C@H](CO)[C@@H](C(=O)N(C)C)N(C(=O)C4CCC4)[C@@H]32)c1,-9,-1,4,/,/,-10,/,/
COc1cc(OC)c(NS(=O)(=O)c2cccc(C(=O)OCC(=O)NCC3CCCO3)c2)cc1Cl (centres undefined),-6,-4,-23*,12,-5,13,-17,-12
Clc1ccc(-c2cn(-c3ccccc3)c3[n+]2CCS3)cc1,1,8,-18*,10,-13,-29,-12,?
SMILES,SIRT5 inh,EWS-Fli inh,Ecoli rRNA inh,PAX8 inh HTS,PGC1a acetyl inh,LGR2 antag,AID977621,AID977628
COc1ccc2c3c([nH]c2c1)[C@H](CO)N(C(=O)c1ccccc1)CC31CCN(C(=O)c2cccc(F)c2)CC1,7,15,-3,22,/,-7,/,/
Cc1ccc(-c2csc(NC(=O)C3CCN(S(=O)(=O)c4cccs4)CC3)n2)cc1,/,/,/,17,/,6,/,/
COc1ccc(Cl)cc1NC(=O)C1Cc2ccccc2CN1S(C)(=O)=O (centres undefined),0,4,-20*,20,6,-4,/,-19
CC(C)Oc1ccc(C(CC(=O)O)NC(=O)C(Sc2ccccc2)c2ccccc2)cc1 (centres undefined),/,8,-27*,5,7,9,-16,/
CN(C)S(=O)(=O)N1CCN(c2ccccc2Cl)CC1,-1,2,-21*,/,-4,-2,-0.038,-7.4
CCOc1ccc2nc(NC(=O)CSc3nc(SC)ns3)sc2c1,4,-16,-24*,/,-4,-53,-8.9,/
COCC(=O)N1C[C@@H](C)[C@H](OC)CN(C)C(=O)c2cc(NC(=O)c3ccc(F)cc3)ccc2OC[C@H]1C,1,-4,-1,/,12,-4,/,/
O=C(Nc1ccn(Cc2ccc(Cl)cc2)n1)c1ccccc1,-2,-65,-24*,-160,-1,-69,-1.2,-9.7
COC(=O)c1c(NC(=O)c2ccc([N+](=O)[O-])o2)sc2c1CCN(C(C)C)C2,0,48,/,/,/,-1,/,/
CSc1ccccc1C(=O)NCCc1ccc(S(=O)(=O)N2CCCCC2)cc1,6,9,-21*,/,-8,-3,/,-13
COCC(=O)Nc1ccc2c(c1)OC[C@H](C)N(C(=O)COC)C[C@H](C)[C@@H](OC)CN(C)C2=O,/,5,5,3,2,8,/,/
O=C(Nc1ccccc1)C1(c2ccccc2)CC1(Cl)Cl (centres undefined),/,/,/,4,-11,/,/,/
CCN(CC)CCNC(=O)c1cc2cc3ccc(OC)cc3nc2o1,-130,-4,-19*,-40,10,-16,-7.9,?
C[C@@H]1CN([C@H](C)CO)C(=O)c2cccc(NC(=O)CCCCCC(=O)Nc3ccccc3N)c2O[C@@H]1CN(C)Cc1ccc(Cl)c(Cl)c1,/,-12,-7,52,-3,-5,/,/
